Measured values reported in PubChem BioAssay.
A number with no mark means an inactive call. Where a call stands in place of a potency, no number is given. For some of these results: Potency and affinity values are given separately. Active and inactive are the calls of the source. Unless noted, no rule for the calls is given here.

Legend:
[1] = antimalarial activity against Dd2 strain (AID 2302;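 active = growth inhibition above 50% at the single 2 µM test dose, taken to imply half-maximal potency below 2 µM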); settings: P. falciparum Dd2 in RBCs, LDH growth readout, 72 h; at 2 µM; hits give high values
[2] = target: L-lactate dehydrogenase (Plasmodium falciparum (isolate CDC / Honduras)) (UniProt Q27743); assay: PfLDH activity inhibition – cell lysate, 3D7 strain, counter-screen for P. falciparum growth inhibition project (AID 2304); settings: P. falciparum 3D7 crude extract, LDH APAD/NBT absorbance; at 2 µM; hits give high values
Chain of L-lactate dehydrogenase (Plasmodium falciparum (isolate CDC / Honduras)) (Q27743 whole entry, looked up): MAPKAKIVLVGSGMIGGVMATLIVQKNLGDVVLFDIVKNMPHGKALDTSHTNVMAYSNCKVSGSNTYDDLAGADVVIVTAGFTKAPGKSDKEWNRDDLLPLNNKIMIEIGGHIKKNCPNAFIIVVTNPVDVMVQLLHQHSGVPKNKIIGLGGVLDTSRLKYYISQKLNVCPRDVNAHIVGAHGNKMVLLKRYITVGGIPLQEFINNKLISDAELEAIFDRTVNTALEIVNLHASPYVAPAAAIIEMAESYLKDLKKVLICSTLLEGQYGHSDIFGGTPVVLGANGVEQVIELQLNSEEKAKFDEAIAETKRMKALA

[3] = inhibition of 3D7 malaria parasite growth – strain 3D7 (AID 2306); settings: P. falciparum 3D7 erythrocytic growth, LDH absorbance, 72 h; at 2 µM; hits give high values
[4] = target: Calcium-dependent protein kinase 1 (Plasmodium falciparum (isolate 3D7)) (UniProt P62344); assay: PfCDPK1 kinase inhibitors, biochemical, TCAMS library (AID 1159585; cut-off not given, nearly all actives have IC50 up to about 0.98 µM;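 also: inhibitors leave more ATP so luminescence rises with inhibition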); settings: recombinant PfCDPK1, Kinase-Glo ATP depletion luminescence
Chain of Calcium-dependent protein kinase 1 (Plasmodium falciparum (isolate 3D7)) (P62344 whole entry, looked up): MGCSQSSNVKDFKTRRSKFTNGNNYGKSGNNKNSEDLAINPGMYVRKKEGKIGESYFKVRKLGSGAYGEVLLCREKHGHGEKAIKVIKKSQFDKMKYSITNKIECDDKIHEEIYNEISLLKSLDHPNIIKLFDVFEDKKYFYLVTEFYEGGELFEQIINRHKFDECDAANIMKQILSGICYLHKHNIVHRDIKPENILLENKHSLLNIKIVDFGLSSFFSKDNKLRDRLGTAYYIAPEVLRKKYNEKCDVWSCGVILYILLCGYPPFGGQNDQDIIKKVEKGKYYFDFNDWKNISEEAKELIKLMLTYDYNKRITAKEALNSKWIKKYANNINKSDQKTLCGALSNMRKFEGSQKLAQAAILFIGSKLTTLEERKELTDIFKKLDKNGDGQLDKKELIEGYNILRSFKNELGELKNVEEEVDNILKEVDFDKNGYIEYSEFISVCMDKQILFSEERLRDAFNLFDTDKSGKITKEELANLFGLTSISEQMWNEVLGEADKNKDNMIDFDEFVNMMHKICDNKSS

[5] = target: Plasmodium falciparum protein kinase 6 (PK6, PF3D7_1337100) (UniProt Q8IDW1); assay: PfPK6 kinase inhibitors, biochemical, TCAMS library (AID 1159586); settings: recombinant PfPK6, Kinase-Glo ATP depletion luminescence
Chain of Plasmodium falciparum protein kinase 6 (PK6, PF3D7_1337100) (Q8IDW1 1-305): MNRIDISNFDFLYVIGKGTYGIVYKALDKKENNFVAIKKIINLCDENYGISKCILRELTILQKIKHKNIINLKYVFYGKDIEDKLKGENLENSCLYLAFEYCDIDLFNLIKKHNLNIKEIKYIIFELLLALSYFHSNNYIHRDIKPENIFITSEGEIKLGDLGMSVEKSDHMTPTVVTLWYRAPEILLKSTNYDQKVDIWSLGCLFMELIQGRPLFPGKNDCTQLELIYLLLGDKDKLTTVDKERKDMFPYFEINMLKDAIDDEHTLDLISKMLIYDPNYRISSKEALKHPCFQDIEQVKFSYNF

[6] = target: Protein kinase 7 (PK7), Plasmodium falciparum 3D7 (PF3D7_0213400) (UniProt Q7YTF7); assay: inhibition of Plasmodium PK7 catalytic activity – biochemical, TCAMS antimalarial set, Kinase-Glo luminescence (AID 1159587); settings: recombinant PfPK7, Kinase-Glo ATP depletion luminescence
Chain of Protein kinase 7 (PK7), Plasmodium falciparum 3D7 (PF3D7_0213400) (Q7YTF7 1-343): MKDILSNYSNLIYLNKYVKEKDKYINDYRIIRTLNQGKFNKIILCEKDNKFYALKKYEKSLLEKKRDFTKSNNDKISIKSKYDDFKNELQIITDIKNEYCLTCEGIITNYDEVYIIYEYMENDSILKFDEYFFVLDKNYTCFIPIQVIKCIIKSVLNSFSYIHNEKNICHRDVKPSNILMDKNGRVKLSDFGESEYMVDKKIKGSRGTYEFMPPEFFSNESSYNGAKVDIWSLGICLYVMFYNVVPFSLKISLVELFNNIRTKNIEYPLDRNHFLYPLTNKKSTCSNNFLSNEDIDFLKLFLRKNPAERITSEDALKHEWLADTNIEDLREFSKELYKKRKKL

[7] = target: Calcium-dependent protein kinase 4 (Plasmodium falciparum (isolate 3D7)) (UniProt Q8IBS5); assay: PfCDPK4 kinase inhibitors, biochemical, TCAMS library (AID 1159588; cut-off not given, nearly all actives have IC50 up to about 0.91 µM); settings: recombinant PfCDPK4, Kinase-Glo ATP depletion luminescence
Chain of Calcium-dependent protein kinase 4 (Plasmodium falciparum (isolate 3D7)) (Q8IBS5 whole entry, looked up): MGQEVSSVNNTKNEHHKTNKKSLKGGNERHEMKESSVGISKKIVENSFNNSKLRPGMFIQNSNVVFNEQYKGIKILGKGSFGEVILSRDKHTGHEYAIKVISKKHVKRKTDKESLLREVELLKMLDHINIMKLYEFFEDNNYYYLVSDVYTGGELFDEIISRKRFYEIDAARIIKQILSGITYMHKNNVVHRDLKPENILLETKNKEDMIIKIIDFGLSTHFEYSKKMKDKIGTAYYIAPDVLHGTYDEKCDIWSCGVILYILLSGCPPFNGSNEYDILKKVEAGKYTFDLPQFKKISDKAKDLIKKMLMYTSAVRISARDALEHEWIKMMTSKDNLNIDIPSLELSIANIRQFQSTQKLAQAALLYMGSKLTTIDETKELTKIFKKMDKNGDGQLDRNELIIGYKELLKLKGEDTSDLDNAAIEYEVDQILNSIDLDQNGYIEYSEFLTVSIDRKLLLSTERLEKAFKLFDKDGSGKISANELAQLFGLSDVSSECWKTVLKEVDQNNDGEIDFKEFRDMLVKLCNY

Row | Compound | growth inhibition [1] | inhibition [2] [%] | growth inhibition [3] | outcome [4] | outcome [5] | outcome [6] | outcome [7]
1 | CN=C(N)c1ccc(NC(=O)C=Cc2ccc(C(=O)Nc3ccc(C(N)=NC)cc3)cc2)cc1 | 100% (active) | 1 | 97% (active) | inactive | inactive | inactive | inactive
2 | Nc1nc(N)c2c(Sc3ccc(F)cc3)cccc2n1 | -3% | 3 | 88% (active) | inactive | inactive | inactive | inactive
3 | Nc1nc(Cc2ccc(Cl)cc2)nc(Cc2ccc(Cl)cc2)n1 | -2% | 2 | 85% (active) | inactive | inactive | inactive | inactive
4 | Cc1[nH]c(C)c(-c2ccc(Oc3ccc(Cl)cc3)cc2)c(=O)c1C | 95% (active) | -8 | 96% (active) | inactive | inactive | inactive | inactive
5 | Cc1[nH]c(C)c(-c2ccc(Oc3ccc(S(C)=O)cc3)cc2)c(=O)c1Br (centres undefined) | 64% (active) | 0 | 91% (active) | inactive | inactive | inactive | inactive
6 | CCCCc1nc2nc(N)nc(N)c2cc1CCC | -3% | -1 | 97% (active) | inactive | inactive | inactive | inactive
7 | COc1ccc(Cc2c(Cl)nc3nc(N)nc(N)c3c2C)c(OC)c1OC | -3% | -2 | 98% (active) | inactive | inactive | inactive | inactive
8 | N=C(N)c1ccc2[nH]c(-c3cc4cc(C(=N)N)ccc4o3)cc2c1 | 87% (active) | 5 | 94% (active) | inactive | inactive | inactive | inactive
9 | CCNC(=NCc1ccccc1)NCCCCCCNC(=NCc1ccccc1)NCC | 95% (active) | -5 | 96% (active) | inactive | inactive | inactive | inactive
10 | CCOC(=O)c1c(-c2ccccc2)c(C(=O)OCC)n2ccccc12 | 70% (active) | -1 | 93% (active) | inactive | inactive | inactive | inactive
11 | COc1ccc2c(c1CNCCCCCCNCc1c(OC)ccc3c1CCCC3)CCCC2 | 7% | 6 | 94% (active) | inactive | inactive | inactive | inactive
12 | c1ccc(CN2CCN(CCCCNc3c4ccccc4nc4ccccc34)CC2)cc1 | 101% (active) | -6 | 102% (active) | inactive | inactive | inactive | inactive
13 | CC1CCNc2ccc(Cc3cnc(N)nc3N)cc21 (centres undefined) | 0% | 5 | 82% (active) | inactive | inactive | inactive | inactive
14 | CCCCCCCCCC(=O)NCC1CC(Br)=NO1 (centres undefined) | 42% | -7 | 87% (active) | inactive | inactive | inactive | inactive
15 | CCc1cc(COc2ccc(CNCCC(C)C)cc2I)c(OCc2ccccc2)c(COc2ccc(CNCCC(C)C)cc2I)c1 | 15% | 0 | 89% (active) | inactive | inactive | inactive | inactive
16 | Cc1[nH]c(C)c(-c2ccc(Oc3ccc(Cl)cc3)cc2)c(=O)c1Cl | 16% | -3 | 91% (active) | inactive | inactive | inactive | inactive
17 | Cc1nc(NCc2ccccc2)cc(Nc2cc(NCc3ccccc3)nc(C)n2)n1 | 32% | 8 | 90% (active) | inactive | inactive | inactive | inactive
18 | Cc1[nH]c(C)c(-c2ccc(Oc3ccccc3)cc2)c(=O)c1Br | 97% (active) | 1 | 96% (active) | inactive | inactive | inactive | inactive
19 | CCC(=C(CC)c1ccc(O)c(CNC2CCCCC2)c1)c1ccc(O)c(CNC2CCCCC2)c1 | 100% (active) | -1 | 100% (active) | inactive | inactive | inactive | inactive
20 | NC(N)=NC(=O)Nc1cc(F)c(Cl)c(Cl)c1 | 101% (active) | 2 | 101% (active) | inactive | inactive | inactive | inactive
21 | Cc1nc(N)nc(N)c1-c1cc(Cl)c(Cl)c(Cl)c1 | 0% | 2 | 97% (active) | inactive | inactive | inactive | inactive
22 | Cc1[nH]c(C)c(-c2ccc(Oc3cccc(OC(F)(F)F)c3)cc2)c(=O)c1Br | 96% (active) | -7 | 100% (active) | inactive | inactive | inactive | inactive
